Compound activity: PubChem BioAssay, National Center for Advancing Translational Sciences (NCATS)
Hits are enriched below; roughly 7.3% of the tested compounds scored in any of these assays.
FLuc modulator: inhibits or activates purified firefly luciferase, miR-21 counter-screen. P08659. purified FLuc, Km substrates, luminescence inhibition. Potency, µM (titrated, usually from 57.5 µM), without a hit: at the top dose activity change, negative = inhibition, usual class: inhibitors. 360,000 compounds, 6.9% hits. AID 588342;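 also: plate controls were vehicle for no effect and reference inhibitor for full effect; nearly all actives have a fitted effect of over 55% in size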
Target sequence (P08659 whole entry, looked up): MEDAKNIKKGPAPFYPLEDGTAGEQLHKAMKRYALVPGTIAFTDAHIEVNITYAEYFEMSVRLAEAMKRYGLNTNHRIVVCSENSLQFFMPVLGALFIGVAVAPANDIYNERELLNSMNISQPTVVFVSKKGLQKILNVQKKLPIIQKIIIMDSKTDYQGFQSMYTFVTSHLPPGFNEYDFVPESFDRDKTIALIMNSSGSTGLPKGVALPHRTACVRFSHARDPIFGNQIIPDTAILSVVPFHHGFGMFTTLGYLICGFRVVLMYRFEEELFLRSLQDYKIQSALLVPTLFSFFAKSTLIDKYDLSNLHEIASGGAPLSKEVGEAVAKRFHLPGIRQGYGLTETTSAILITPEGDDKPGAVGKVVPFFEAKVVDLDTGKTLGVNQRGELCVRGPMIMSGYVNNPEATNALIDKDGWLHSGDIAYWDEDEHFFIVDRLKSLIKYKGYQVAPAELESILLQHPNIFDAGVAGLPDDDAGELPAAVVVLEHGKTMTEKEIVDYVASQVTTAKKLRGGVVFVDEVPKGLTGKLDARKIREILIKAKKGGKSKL
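Purified P. pyralis luciferase, 10 nM final, with Km-level 10 uM D-luciferin and 10 uM ATP in 50 mM Tris acetate pH 7.5, 10 mM Mg acetate, 0.01% Tween-20, 0.05% BSA; 6-point qHTS titration about 60 µM downward; luminescence read.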
Rab9 promoter act: activators of Rab9 promoter. AID 485297. Huh7 Rab9 promoter-luciferase reporter, luminescence, 24 h. 320,000 compounds, 2.8% hits. Potency, µM (series often up to 9.22 µM), for the others: top-dose activation, negative = inhibition, most hits filed as activators; also: % of control where 0% means no effect; nearly all actives have a fitted effect of over 60% in size
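Huh7 reporter line, Rab9 promoter upstream of luciferase. Compound exposure 24 h at 37 °C in reduced-serum medium with 10% FBS. Read-out: luminescence.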
KinaseGlo FLuc: Kinase-Glo luciferase inhibition (counter-screen) | Q27757 | Kinase-Glo luciferase, ATP luminescence, 8 min | Potency, µM (titrated, usually from 38.3 µM), for inactives: top-dose activity change, negative = inhibition, actives largely listed as inhibitors | 200,000 compounds, 0.28% hits | AID 1379; also: % is scaled to controls: 0 for no effect and ±100 for the full control effect; nearly all actives have a fitted effect of over 60% in size
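Compounds were added to a substrate mix at pH 7.2 (50 mM imidazole, 10 uM ATP, within the enzyme's linear range), followed by Kinase-Glo detection reagent; luminescence was measured after 8 minutes at ambient temperature.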
NPC1 prom act: activators of NPC1 promoter; Huh7 NPC1 promoter luciferase reporter, 24 h; 320,000 compounds, 2.4% hits; AID 485313; Potency, µM (titrated, usually from 9.22 µM), inactives show at the top dose activation, most hits filed as activators; also: % of control where 0% means no effect; nearly all actives have a fitted effect of over 60% in size
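Compounds in DMSO were transferred onto Huh7 NPC1-luciferase reporter cells pre-incubated 2 h; after 24 h at 37 °C, Amplite reagent was dispensed and luminescence recorded 10 min later.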
ELG1 genotox: inducers of genotoxicity in HEK293T ELG1-luciferase cells | HEK293T ELG1-luciferase reporter, luminescence, 16 h | Potency, µM (top dose mostly 46 µM), inactives show at the highest dose activity change, positive = activation, actives largely listed as activators | 330,000 compounds, 1.3% hits; also: % of control where 0% means no effect; nearly all actives have a fitted effect of over 60% in size
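HEK293T cells expressing luciferase-tagged ELG1 were treated with compound or DMSO for 16 hr at 37°C. Luciferase activity was then read after 30 min with ONE-Glo at room temperature; rising signal flags genetic stress.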
SMN2 splice up: enhancers of SMN2 splice variant expression; HEK293 SMN2-luciferase splicing reporter, luminescence, 30-36 h; Potency, µM (highest dose often 46.1 µM), inactives show at the highest dose activity change, positive = activation, actives largely listed as activators; 210,000 compounds, 2.8% hits; AID 1458; also: % of control where 0% means no effect; nearly all actives have a fitted effect of over 55% in size
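qHTS luciferase splicing reporter: luminescence rises when SMN2 exon 7 is included in transfected HEK293 cells. Compound exposure lasted 30-36 h at 37C, with 4.5 mM final sodium butyrate as control, followed by a ONE-Glo read.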
* hit, by the source's call; [ ] = remark or other dose. Calls follow the shape of the dose curve; as a rule, active = well fitted curve in the direction sought with a large enough effect; inconclusive = small, poorly fitted or top-dose-only effect, or another doubt; inactive = no such curve, though single readings can be large; an effect the other way counts as inactive or inconclusive. Potency is read from the fitted curve at half-maximal effect.

`COc1cccc(C(=O)/C=C/Nc2ccc(S(=O)(=O)Nc3nc(C)cc(C)n3)cc2)c1` gave FLuc modulator inconclusive, Rab9 promoter act -5%, KinaseGlo FLuc -1%, NPC1 prom act 0%, ELG1 genotox 3% and SMN2 splice up -13%.
Screening O=C(N/N=C/c1c[nH]c2ccccc12)c1cc(-c2ccc(-c3ccccc3)cc2)n[nH]1 returned FLuc modulator 1.3µM*, Rab9 promoter act inconclusive, KinaseGlo FLuc 0%, NPC1 prom act 30%, ELG1 genotox 13% and SMN2 splice up 24%.
`CCOc1ccc(/C=N/NC(=O)Cc2cccs2)cc1` gave FLuc modulator 17µM*, Rab9 promoter act inconclusive, NPC1 prom act inconclusive and ELG1 genotox inconclusive.
Screening O=C(Nc1cccc([N+](=O)[O-])c1)NC1CCCCCCC1 returned FLuc modulator 12µM*, Rab9 promoter act 2.5µM*, NPC1 prom act 2.8µM* and ELG1 genotox -11%.
`CC(=O)Nc1nc(-c2ccc3c(c2)CCN3S(C)(=O)=O)cs1` gave FLuc modulator 21µM*, Rab9 promoter act 2.5µM*, KinaseGlo FLuc 3%, NPC1 prom act inconclusive, ELG1 genotox inconclusive and SMN2 splice up 10µM*.
Screening COc1ccc(C(=O)Nc2cc(OC)nc(OC)n2)cc1 returned FLuc modulator 4.3µM*, Rab9 promoter act 0.79µM*, KinaseGlo FLuc -27%, NPC1 prom act 2.2µM*, ELG1 genotox inconclusive and SMN2 splice up 7.9µM*.
Screening COc1ccc(-c2cc(-c3ccccc3)nc3c2COc2ccc(F)cc2-3)cc1 returned FLuc modulator -6% and SMN2 splice up -2%.
`C/C(=N\NC(=O)CSCc1ccccc1Cl)c1cc(O)ccc1O` gave FLuc modulator 19µM*, Rab9 promoter act -22%, KinaseGlo FLuc 1%, NPC1 prom act -23% and ELG1 genotox inconclusive.
COC(=O)c1sc(-c2ccccc2)cc1NC(C)=O was read as FLuc modulator inconclusive, Rab9 promoter act 2%, KinaseGlo FLuc -2%, NPC1 prom act -1%, ELG1 genotox 0% and SMN2 splice up 0%.
For CCCN(CCC)C(=O)Cn1nnc2sc(-c3ccccc3)cc2c1=O the results were FLuc modulator -1% and SMN2 splice up -6%.
CSCc1ccc(C(=O)NCCSc2ccc(Br)cc2)cc1 was read as FLuc modulator 19µM*, Rab9 promoter act inconclusive, NPC1 prom act inconclusive and ELG1 genotox inconclusive.
For Cn1cccc1/C=C1\SC(=O)N(c2ccccc2)C1=O the results were FLuc modulator 2.4µM*, Rab9 promoter act 0.71µM*, KinaseGlo FLuc 3%, NPC1 prom act 2µM*, ELG1 genotox inconclusive and SMN2 splice up 11µM*.
`CCOC(=O)c1ccccc1NC(=O)N(C)CCc1c(C)nn(CC)c1C` gave FLuc modulator -1%.
`Cc1cc(C(=O)OCC(=O)Nc2cc(Cl)ccc2C)c(C)o1` gave FLuc modulator -1%, Rab9 promoter act 3%, NPC1 prom act 1% and ELG1 genotox 4%.
Screening CC(C(=O)NC1C=CS(=O)(=O)C1)N1C(=O)/C(=C/c2cccc(Cl)c2)SC1=S (centres undefined) returned FLuc modulator 15µM*, Rab9 promoter act 0%, NPC1 prom act -1% and ELG1 genotox 3%.
Screening Cc1ccc(C)c(OCC(=O)N/N=C/c2c(C)nn(-c3ccccc3)c2Cl)c1 returned FLuc modulator 3%, Rab9 promoter act -2%, KinaseGlo FLuc 18%, NPC1 prom act -2%, ELG1 genotox 2% and SMN2 splice up -9%.
For CC(C)NC(=O)c1cnc2sc(N3CCCCCC3)nn2c1=O the results were FLuc modulator 4%.
`CCOC(=O)c1c(-c2ccc(C)cc2C)csc1NC(=O)c1ccccc1Cl` gave FLuc modulator -5% and SMN2 splice up -14%.
For COc1ccccc1C(=O)Nc1cccc(SC)c1 the results were FLuc modulator 17µM*, Rab9 promoter act 16%, KinaseGlo FLuc 0%, NPC1 prom act -2%, ELG1 genotox inconclusive and SMN2 splice up 21%.
Screening CC(=O)c1cccc(NC(=O)CC(c2ccc(C)cc2)N2Cc3ccccc3C2=O)c1 (centres undefined) returned FLuc modulator -12%.
CCCCOC(=O)Cn1nnc2sc(-c3ccccc3)cc2c1=O was read as FLuc modulator -3% and SMN2 splice up -1%.
For COc1ccc2c(c1)c1c(c(=O)n(-c3cc(Cl)ccc3C)c(=O)n1Cc1ccc(F)cc1)n2C the results were FLuc modulator -3%.
COC(=O)c1ccc(NC(=O)Nc2ccc(OC)cc2)cc1 was read as FLuc modulator -20%, Rab9 promoter act 22%, KinaseGlo FLuc 2%, NPC1 prom act 8%, ELG1 genotox 0% and SMN2 splice up 19%.
O=C(CNC(=O)c1ccc(Br)o1)NCc1ccc(Cl)cc1Cl was read as FLuc modulator -14%, Rab9 promoter act -5%, NPC1 prom act -4% and ELG1 genotox 11%.
Screening COc1ccccc1NC(=O)Nc1ccc(C(=O)N2CCCCC2)cc1 returned FLuc modulator 3µM*, Rab9 promoter act 0.89µM*, NPC1 prom act inconclusive and ELG1 genotox 13µM*.
CCc1ccccc1NC(=O)Nc1ccc2c(c1)N(CC)C(=O)c1ccccc1S2 was read as FLuc modulator -1%.
O=C(COc1ccccc1)NC1=NCCS1 was read as FLuc modulator 7.6µM*, Rab9 promoter act -2%, KinaseGlo FLuc -24%, NPC1 prom act -5%, ELG1 genotox 15µM* and SMN2 splice up -28%.
COc1ccc(-c2ncncc2-c2ccc(OC)c(OC)c2)c(O)c1 was read as FLuc modulator -20%, Rab9 promoter act 10%, NPC1 prom act 9% and ELG1 genotox 2%.
Screening Cc1ccc(-c2cc(N)nc(-c3ccccc3)c2)cc1 returned FLuc modulator 13µM*, Rab9 promoter act 21%, NPC1 prom act 24% and ELG1 genotox inconclusive.
Screening O=C(COc1ccc2c(-c3ccccc3)cc(=O)oc2c1)NCC1CCC(C(=O)O)CC1 (centres undefined) returned FLuc modulator 21µM*, Rab9 promoter act -4%, NPC1 prom act -6% and ELG1 genotox 4%.
Screening NC(=O)c1ccccc1NC(=O)Nc1cccc(Cl)c1 returned FLuc modulator 15µM*, Rab9 promoter act -8%, KinaseGlo FLuc -8%, NPC1 prom act 1%, ELG1 genotox 8% and SMN2 splice up 12%.
`Oc1ccc(-c2csc(Nc3ccccn3)n2)cc1` gave FLuc modulator 6.7µM*, Rab9 promoter act 3.2µM*, NPC1 prom act 2µM* and ELG1 genotox 7.3µM*.
